Drawing on PubChem BioAssay (NCATS), this text covers Potency and outcome for 27 compounds.

Records with an inconclusive call do not appear. The source made the active and inactive calls. The call rests on the fitted dose curve; in most records, active means well fitted curve in the direction sought with a large enough effect; inconclusive means small, poorly fitted or top-dose-only effect, or another doubt; inactive means no such curve, though single readings can be large; an effect the other way counts as inactive or inconclusive.

Assay [1] in a line: qHTS of pediatric cancer cell lines to identify multiple opportunities for drug repurposing: Confirmatory screen for Saos-2 cells (AID 1347127). Further: nearly all actives have a fitted effect of over 60% in size. Further: potency means the concentration at half of the fitted maximal effect. Conditions: Saos-2 osteosarcoma cell viability; series mostly up to 45.9 µM. The essentials: (§1)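 Cells (500-1,000/well) rested 5 h, then received compounds for 48 h; metabolically active cells were measured by CellTiter-Glo luminescence. Final concentrations spanned up to 46 µM (MIPE, 11-point) or 0.59 nM-46 µM (NPC, 8-point) in primary screens, 11-point in follow-ups.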

Assay [2] in a line: qHTS of pediatric cancer cell lines to identify multiple opportunities for drug repurposing: Confirmatory screen for OHS-50 cells (AID 1347128).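 Further: compound exposure lasted 48 h at 37 degrees C; nearly all actives have a fitted effect of over 55% in size.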 Further: potency means the concentration at half of the fitted maximal effect. Conditions: OHS-50 osteosarcoma cells viability; series mostly up to 45.9 µM. In a few lines:
as §1

Assay [3] in a line: qHTS of pediatric cancer cell lines to identify multiple opportunities for drug repurposing: Confirmatory screen for SK-N-SH cells (AID 1347129).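 Further: cells exposed to compound for 48 h before viability read; nearly all actives have a fitted effect of over 60% in size.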 Further: potency means the concentration at half of the fitted maximal effect. To be noted: SK-N-SH neuroblastoma cell viability; series mostly up to 46.1 µM. In a few lines: as §1
In general terms: qHTS replaces the single test concentration by a dilution series.

The subject of assay [4] is Zika virus NS2B-NS3 protease. Kind of assay: Primary screen GU AMC qHTS for Zika virus inhibitors (AID 1347154). Further: nearly all actives have a fitted effect of over 70% in size. Further: potency means the concentration at half of the fitted maximal effect. To be noted: Zika NS2B-NS3 unlinked protease, AMC fluorogenic substrate; series mostly up to 54.1 µM. In a few lines:
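Fluorogenic AMC-substrate cleavage by noncovalent NS2B-NS3 protease complex (25 nM, pH 8.0 Tris buffer with Tween 20) followed for 15 minutes at room temperature (~20% conversion). Percent inhibition from ex340/em450 signal change, fitted by 4-parameter Hill equation.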

Assay [5] in a line: qHTS of pediatric cancer cell lines to identify multiple opportunities for drug repurposing: Confirmatory screen for Rh30 cells (AID 1347126). Further: nearly all actives have a fitted effect of over 55% in size. Further: potency means the concentration at half of the fitted maximal effect. Conditions: Rh30 rhabdomyosarcoma cell viability; series mostly up to 45.9 µM. In a few lines: as §1
For assay [6], the target named is N-terminal Xaa-Pro-Lys N-methyltransferase 1 (Homo sapiens) (UniProt Q9BV86). Kind of assay: qHTS Assay for Inhibitors of N-terminal methyltransferase 1 (NTMT1): LOPAC validation of the NTMT1 SAHH-coupled ThioGlo3 Assay (AID 1347143).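 Further: SAH from peptide methylation measured as thiol fluorescence via SAHH coupling and ThioGlo3; nearly all actives have a fitted effect of over 70% in size.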 Conditions: recombinant NTMT1, SAHH-coupled ThioGlo3 fluorescence; series mostly up to 114 µM. The essentials:
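NTMT1 125nM + cpds (various conc.), 1 min RT; add SAM 100uM/SAHH 10uM/ThioGlo3 15uM (addition mix). SAHH-coupled thiol detection, Ex340/Em450, t0 and 30 min RT; signal normalized to background. LOPAC 1280-cpd pilot.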

Assay [7] has as its system Zika virus NS2B-NS3 protease (unlinked). Kind of assay: Optimization of GU AMC qHTS for Zika virus inhibitors: Unlinked NS2B-NS3 protease assay (AID 1347151). Further: nearly all actives have a fitted effect of over 80% in size. Conditions: recombinant ZIKV NS2B-NS3 protease, fluorogenic AMC substrate; series mostly up to 52.5 µM. In a few lines: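 Percent inhibition is derived from the 15-min change in AMC fluorescence, normalized against no-inhibitor and no-enzyme controls, then fitted to a 4-parameter Hill curve. Aprotinin was the intraplate control.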

Assay [8] deals with Lysine-specific demethylase 5B (Homo sapiens) (UniProt Q9UGL1). Kind of assay: Optimization screen for KDM5B Histone Demethylases FDH coupled qHTS against the LOPAC library (AID 1347166). Conditions: KDM5B demethylation, FDH-coupled NADH fluorescence (FDH is formaldehyde dehydrogenase); series mostly up to 57.5 µM. In a few lines: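 KDM5BDeltaAP (200nM final) in 50mM HEPES pH 7.5, 0.01% Tween-20 was preincubated with compound for 10 min at room temperature. A substrate mix of 12.5uM H3K4Me3, 25uM a-ketoglutarate, ascorbate, Fe2+, NAD+ and formaldehyde dehydrogenase was then added. NADH fluorescence (340/450 nm) was read initially and after 30 min.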
Lysine-specific demethylase 5B (Homo sapiens), sequence (Q9UGL1 whole entry, looked up): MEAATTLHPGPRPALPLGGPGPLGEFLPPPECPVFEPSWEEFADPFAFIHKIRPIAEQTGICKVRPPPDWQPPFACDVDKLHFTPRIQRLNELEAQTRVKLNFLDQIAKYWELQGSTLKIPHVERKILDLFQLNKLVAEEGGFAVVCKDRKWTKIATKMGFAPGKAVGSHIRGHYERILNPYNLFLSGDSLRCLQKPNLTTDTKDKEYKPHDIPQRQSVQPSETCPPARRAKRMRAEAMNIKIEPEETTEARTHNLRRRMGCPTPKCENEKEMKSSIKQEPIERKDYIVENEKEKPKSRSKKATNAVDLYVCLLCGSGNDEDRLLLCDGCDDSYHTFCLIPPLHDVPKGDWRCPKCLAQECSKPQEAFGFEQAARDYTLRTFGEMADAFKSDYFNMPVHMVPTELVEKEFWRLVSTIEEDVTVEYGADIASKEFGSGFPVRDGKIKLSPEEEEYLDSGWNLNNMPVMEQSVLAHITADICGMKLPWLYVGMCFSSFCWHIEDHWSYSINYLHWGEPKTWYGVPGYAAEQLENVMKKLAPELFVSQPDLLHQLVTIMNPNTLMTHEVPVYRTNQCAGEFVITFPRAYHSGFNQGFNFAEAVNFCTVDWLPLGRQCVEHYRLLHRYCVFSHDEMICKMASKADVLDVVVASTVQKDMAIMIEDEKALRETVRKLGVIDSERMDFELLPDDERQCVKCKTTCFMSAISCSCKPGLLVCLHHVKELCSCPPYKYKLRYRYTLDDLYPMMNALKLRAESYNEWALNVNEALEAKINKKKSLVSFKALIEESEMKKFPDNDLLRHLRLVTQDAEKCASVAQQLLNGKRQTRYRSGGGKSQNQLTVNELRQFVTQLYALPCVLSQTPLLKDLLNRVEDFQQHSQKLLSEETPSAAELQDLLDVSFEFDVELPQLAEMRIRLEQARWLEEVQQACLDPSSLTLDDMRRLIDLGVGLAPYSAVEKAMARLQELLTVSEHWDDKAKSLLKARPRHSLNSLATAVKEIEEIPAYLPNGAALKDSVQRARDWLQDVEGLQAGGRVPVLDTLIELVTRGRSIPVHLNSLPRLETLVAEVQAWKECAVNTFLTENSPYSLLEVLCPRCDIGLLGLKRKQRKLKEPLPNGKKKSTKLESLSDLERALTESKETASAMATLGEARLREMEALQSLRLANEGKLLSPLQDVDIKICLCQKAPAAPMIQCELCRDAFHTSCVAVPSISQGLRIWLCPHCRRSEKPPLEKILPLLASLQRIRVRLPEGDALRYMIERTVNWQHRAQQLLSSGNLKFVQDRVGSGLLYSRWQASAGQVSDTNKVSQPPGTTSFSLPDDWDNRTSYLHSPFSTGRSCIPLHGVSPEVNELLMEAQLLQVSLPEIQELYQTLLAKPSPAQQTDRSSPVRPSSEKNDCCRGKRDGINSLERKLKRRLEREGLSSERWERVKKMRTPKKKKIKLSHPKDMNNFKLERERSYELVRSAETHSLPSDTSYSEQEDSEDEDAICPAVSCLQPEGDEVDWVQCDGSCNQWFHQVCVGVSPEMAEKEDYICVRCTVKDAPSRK

A further assay has as its target Furin (Homo sapiens) (UniProt P09958). The experiment in a line: Furin counterscreen qHTS for Zika virus inhibitors (AID 1347149).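 Further: purified recombinant full-length human furin enzyme at 5 nM; fluorescence gain from furin cutting a BOC-RVRR-AMC peptide substrate over 15 min; top concentration of the series differs between compounds; nearly all actives have a fitted effect of over 70% in size.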 Conditions: furin enzymatic counterscreen, fluorogenic substrate; series mostly up to 57.5 µM. The essentials: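 Counterscreen measures cleavage of 2 microM BOC-RVRR-AMC, below its ~15 microM Km, by 5 nM full-length human furin at pH 7.0 after a 15-min compound preincubation. Inhibition derives from the 15-min fluorescence increase at 37C.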
A general note: The purpose of a counterscreen is to sort out artefacts and off-target activity.

Assay [9] relates to Zika virus NS2B-NS3 protease (linked construct). Kind of assay: Confirmatory screen NINDS AMC qHTS for Zika virus inhibitors (AID 1347152).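 Further: AMC fluorescence gain from cleaved Bz-Nle-KRR-AMC substrate over 15 min; top concentration of the series differs between compounds; nearly all actives have a fitted effect of over 70% in size.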 Conditions: Purified linked NS2B-NS3, AMC substrate fluorescence; series mostly up to 56.6 µM. In a few lines: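 In this dose-response qHTS, AMC release from 10 microM Bz-Nle-KRR-AMC by 1 nM linked protease is measured over 15 minutes (about 20% conversion) at pH 8.0. Percent inhibition is fitted to a 4-parameter Hill curve.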

In assay [10] the test system is Zika virus NS2B-NS3 protease (unlinked complex). Kind of assay: Confirmatory screen GU AMC qHTS for Zika virus inhibitors (AID 1347153). Further: nearly all actives have a fitted effect of over 70% in size. To be noted: Recombinant NS2B-NS3 protease, AMC substrate fluorescence; series mostly up to 57.1 µM. The essentials: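 Noncovalent NS2B hydrophilic domain/NS3 protease complex (25 nM) in 10 mM Tris-HCl pH 8.0, 0.01% Tween 20 was preincubated 15 min at room temperature with compounds. Then 10 µM AMC substrate (Km 18.3 µM) was added; fluorescence was read over 15 min and fitted to a 4-parameter Hill equation.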

A short description of assay [11]: Confirmatory screen NINDS Rhodamine qHTS for Zika virus inhibitors (AID 1347161).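 Further: purified Zika NS2B-NS3 protease with linked NS2B cofactor domain and Rhodamine110 peptide substrate; nearly all actives have a fitted effect of over 60% in size.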 Conditions: purified enzyme assay, Rhodamine110 substrate fluorescence, 15 min; series mostly up to 114 µM. In a few lines:
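Each compound, titrated, sat 15 min with 25 nM linked protease before 1.5 microM Rhodamine110 substrate went in. Fluorescence gain over the next 15 min, in pH 8.0 Tris with Tween 20, gave Hill-fitted curves.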

The nature of assay [12]: Vero cells viability qHTS for Zika virus inhibitors (AID 1347167). To be noted: cytotoxicity counter-screen (Zika); series mostly up to 91.6 µM. In a few lines:
(§2)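 Luminescent ATP readout (CellTiter Glo) after 30 min at 37 degrees C gives viability; cells in DMEM + 4% FBS were treated 24 to 48 hours with compound, following overnight attachment.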

Assay [13] is described as follows: HepG2 cells viability qHTS for Zika virus inhibitors (AID 1347168). To be noted: Zika counter-screen; series mostly up to 91.6 µM. In a few lines: as §2

N-terminal Xaa-Pro-Lys N-methyltransferase 1 (Homo sapiens), sequence (Q9BV86 whole entry, looked up): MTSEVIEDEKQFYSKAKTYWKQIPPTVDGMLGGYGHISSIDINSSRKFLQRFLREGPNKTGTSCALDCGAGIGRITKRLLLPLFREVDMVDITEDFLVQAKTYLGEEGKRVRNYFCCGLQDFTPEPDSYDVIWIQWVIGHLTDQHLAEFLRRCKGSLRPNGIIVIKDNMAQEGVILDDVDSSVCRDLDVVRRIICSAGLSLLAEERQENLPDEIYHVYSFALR
Furin (Homo sapiens), sequence (P09958 whole entry, looked up): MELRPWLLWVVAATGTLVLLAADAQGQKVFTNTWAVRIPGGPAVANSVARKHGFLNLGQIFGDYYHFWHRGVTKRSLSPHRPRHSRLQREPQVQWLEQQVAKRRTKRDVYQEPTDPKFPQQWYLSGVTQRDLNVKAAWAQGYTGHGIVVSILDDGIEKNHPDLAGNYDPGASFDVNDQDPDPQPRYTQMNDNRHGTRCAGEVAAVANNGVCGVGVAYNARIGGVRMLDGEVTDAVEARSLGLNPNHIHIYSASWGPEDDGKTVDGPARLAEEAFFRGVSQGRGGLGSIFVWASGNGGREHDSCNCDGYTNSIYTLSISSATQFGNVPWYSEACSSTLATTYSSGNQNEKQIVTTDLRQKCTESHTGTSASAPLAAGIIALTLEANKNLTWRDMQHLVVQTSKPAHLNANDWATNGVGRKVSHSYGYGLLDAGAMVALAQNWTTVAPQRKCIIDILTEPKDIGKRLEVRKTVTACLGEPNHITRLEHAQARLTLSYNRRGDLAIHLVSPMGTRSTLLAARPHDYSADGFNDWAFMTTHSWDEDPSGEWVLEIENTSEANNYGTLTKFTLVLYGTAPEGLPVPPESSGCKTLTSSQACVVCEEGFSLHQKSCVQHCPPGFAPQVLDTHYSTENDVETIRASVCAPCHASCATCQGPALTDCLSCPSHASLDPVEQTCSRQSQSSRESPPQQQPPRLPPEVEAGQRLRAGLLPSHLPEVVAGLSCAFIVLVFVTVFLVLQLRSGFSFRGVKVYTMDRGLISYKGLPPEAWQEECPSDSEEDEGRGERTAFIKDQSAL

Regarding `Cc1ccc([N+](=O)[O-])[c]2c1[O][Hg]2`, the figures for the Potency in assay [1], in assay [2] and in [3] were 1040 nM (active), 2610 nM (active) and 3720 nM (active), respectively. For the same compound, the Potency result in assay [4] was “inactive”.

With `CC[n+]1c(-c2ccccc2)c2cc(N)ccc2c2ccc(N)cc21`, the values for the Potency in assay [5], in assay [1] and in assay [2] were 2610 nM (active), 16500 nM (active) and 1170 nM (active), respectively. The Potency result in [3] was “inactive”.

With `CC(C)(O)C(Cl)(Cl)Cl`, in assay [4], the Potency entry was “inactive”.

Consider `ClCc1cccc(Cl)c1`, for which the Potency result in assay [4] was “inactive”.

Take `COP(=S)(OC)Oc1ccc(Sc2ccc(OP(=S)(OC)OC)cc2)cc1`: in assay [4], the Potency result was “inactive”.

Regarding `CN1CCC(N(Cc2ccccc2)c2ccccc2)CC1`, the Potency result in assay [4] is “inactive”.

With `O=C(O)Cc1ccccc1`, the Potency entry in assay [3] and in assay [4] was “inactive” throughout.

Regarding `COc1ccc(CN2CCNCC2)c(OC)c1OC`, the Potency entry in assay [4] is “inactive”.

Take `Nc1ccc(Cl)cc1C(=O)c1ccccc1F`: the Potency entry in assay [4] is “inactive”.

Take `C[C@]12C=CC(=O)C=C1CC[C@@H]1[C@@H]2CC[C@@]2(C)[C@H]1CC[C@]2(C)O`: the Potency result in assay [4] was “inactive”.

With `NC(=O)CN1CCCC1=O`, the result in assay [6], in assay [7] and in assay [8] was inactive. Also, the Potency entry in assay [4] was “inactive”.

Turning to `COC(=O)C1=CCCN(C)C1`, the Potency entry in assay [5], in assay [2], in [3] and in [4] was “inactive” in each case. Moreover, the outcome in assay [6], in assay [7] and in assay [8] was inactive.

In the case of `Oc1ccc([C@H]2CNCc3c2ccc(O)c3O)cc1O`, the result (with Furin (Homo sapiens); in assay [9]; in [10]; in assay [12]; in assay [13]) was inactive. The Potency in [4] was 10200 nM (active). In addition, the Potency result in [11] is “inactive”.

Regarding `O=C(CCCN1CCC(n2c(=O)[nH]c3ccccc32)CC1)c1ccc(F)cc1`, the Potency entry in assay [4] is “inactive”.

As for `COc1ccc(C(=O)N2CCCC2=O)cc1`, the Potency entry in [1], in assay [3] and in [4] was “inactive” each time. Moreover, the result in [6], in assay [7] and in [8] was inactive.

Take `C[C@@H]1O[C@@H](O[C@@H]2C=C3CC[C@@H]4[C@H](CC[C@]5(C)[C@@H](c6ccc(=O)oc6)CC[C@]45O)[C@@]3(C)CC2)[C@H](O)[C@H](O)[C@H]1O`: the Potency was 185 nM (active) in [1] and 26.4 nM (active) in assay [3]. In addition, the Potency result in assay [4] was “inactive”.

`CC(C)NCC(O)c1ccc(N)c(C#N)c1` (stereo not drawn): the Potency result in assay [4] was “inactive”.

`CN(C)C(=S)SSC(=S)N(C)C`: the Potency in assay [1] was 10400 nM (active); in assay [3] it was 11800 nM (active). Besides, in [4], the Potency result is “inactive”.

With `NC(=O)OCCCc1ccccc1`, the Potency result in assay [4] was “inactive”.

For `CCc1ccc(C2CCNCC2)cc1`, the Potency result in [5], in assay [1], in [2], in assay [3] and in assay [4] was “inactive” throughout.

As to `C=CCOC(Cn1ccnc1)c1ccc(Cl)cc1Cl` (stereo not drawn), the Potency entry in [4] was “inactive”.

Take `COc1cc(CC(C)N)c(OC)cc1Br` (stereo not drawn): the Potency entry in assay [4] is “inactive”.

Turning to `CC1COC2(c3ccccc3Cl)c3cc(Cl)ccc3NC(=O)CN12` (stereo not drawn), the Potency entry in assay [4] was “inactive”.

For the compound `C[C@@H]1C[C@@H]([C@H](O)CC2CC(=O)NC(=O)C2)C(=O)[C@@H](C)C1`, the Potency in assay [5] is 737 nM (active); in assay [2], 928 nM (active). Also, the Potency entry in assay [4] is “inactive”.

Turning to `CN1[C@@H]2CC[C@H]1CC(OC(=O)c1cc(Cl)cc(Cl)c1)C2` (stereo partly drawn), the Potency entry in [5], in assay [1], in assay [2] and in assay [4] was “inactive” each time.

In the case of `CC1Sc2c(C(=O)O)c(=O)c3cc(F)c(N4CCNCC4)cc3n21` (stereo not drawn), the Potency result in assay [2], in assay [3] and in assay [4] was “inactive” in each case.

For the compound `ClC1=C(Cl)C2(Cl)C(CBr)CC1(Cl)C2(Cl)Cl` (stereo not drawn), the Potency result in [5], in assay [1], in [2], in assay [3] and in [4] was “inactive” in each case.
